The values that follow come from the supplement of paper PMC3545927.

This experiment deals with furin, P09958. Description: furin cleavage Z-score vs untreated control; higher = more cleavage, active = 3.5 or more, inactive = 1 or less, 8 variable residues between constant flanks. In outline: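 Purified furin digested bead-held 8-mer peptide–cDNA fusions at 1:10 enzyme:substrate in 0.01 ml of 50 mM HEPES pH 7.5 with CaCl2 and NaCl for 7.5, 15 or 30 min. The cleavage Z-score compares sequencing counts of released DNA with furin-free reactions on a log scale, with lowess adjustment and median absolute deviation scaling.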
furin, P09958, sequence (P09958 whole entry, the tested form may be a part): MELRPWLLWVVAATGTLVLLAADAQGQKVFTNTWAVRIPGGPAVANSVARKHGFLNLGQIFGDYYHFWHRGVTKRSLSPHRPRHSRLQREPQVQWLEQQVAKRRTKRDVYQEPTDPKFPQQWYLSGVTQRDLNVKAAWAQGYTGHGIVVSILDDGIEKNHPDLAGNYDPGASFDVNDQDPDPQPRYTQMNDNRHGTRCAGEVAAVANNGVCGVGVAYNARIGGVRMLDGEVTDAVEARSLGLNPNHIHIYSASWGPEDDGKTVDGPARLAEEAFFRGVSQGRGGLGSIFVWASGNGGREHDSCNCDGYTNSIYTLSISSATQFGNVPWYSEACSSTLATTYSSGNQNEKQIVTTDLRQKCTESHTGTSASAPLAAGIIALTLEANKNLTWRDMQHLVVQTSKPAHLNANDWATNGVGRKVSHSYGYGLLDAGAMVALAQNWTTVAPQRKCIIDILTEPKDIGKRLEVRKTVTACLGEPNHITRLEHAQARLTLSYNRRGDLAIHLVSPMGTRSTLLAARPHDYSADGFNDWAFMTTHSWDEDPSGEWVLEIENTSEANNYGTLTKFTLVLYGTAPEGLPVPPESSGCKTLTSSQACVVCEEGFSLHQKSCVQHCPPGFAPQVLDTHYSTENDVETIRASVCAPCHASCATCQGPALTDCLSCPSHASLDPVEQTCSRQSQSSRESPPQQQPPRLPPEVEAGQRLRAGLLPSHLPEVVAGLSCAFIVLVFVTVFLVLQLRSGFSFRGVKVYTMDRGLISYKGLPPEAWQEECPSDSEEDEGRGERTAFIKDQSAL

The other results are listed elsewhere or left out. How many sequences the whole screen found active is unknown.

B1: HC1360 (peptide)
chain: CADLSDGSWSAGNASASA
For the sequence B1, the “furin cleavage Z-score” value reads like this: (7.5 min) -0.871 (inactive); (15 min) -1.27 (inactive); (30 min) -0.416 (inactive).

B2: FS-713 (peptide)
chain: CARRLRDKRRAGNASASA
Turning to B2, the “furin cleavage Z-score” value runs as follows: (7.5 min) 0.73 (inactive); (15 min) 2.01; (30 min) 1.44.

B3: FS-1161 (peptide)
chain: CARRQVWKRRAGNASASA
As to B3, the “furin cleavage Z-score” value is 0.586 (inactive) (7.5 min), 4.58 (active) (15 min) and 4.41 (active) (30 min).

B4: FS-3261 (peptide)
chain: CARRIRFVGRAGNASASA
Take B4: the “furin cleavage Z-score” value is, setting by setting: (7.5 min) 0.201 (inactive); (15 min) 1.15; (30 min) 3.25.

B5: HC1645 (peptide)
chain: CAGWFTAGYSAGNASASA
For B5, the “furin cleavage Z-score” value is, setting by setting: (7.5 min) 0.812 (inactive); (15 min) -0.589 (inactive); (30 min) 0.435 (inactive).

B6: HC2229 (peptide)
chain: CAEVVTSTYVAGNASASA
As for B6, the “furin cleavage Z-score” value by setting is: (7.5 min) 0.886 (inactive); (15 min) 0.18 (inactive); (30 min) 0.589 (inactive).

B7: HC134 (peptide)
chain: CAEVVCSTWVAGNASASA
In the case of B7, the “furin cleavage Z-score” value runs as follows: (7.5 min) -0.675 (inactive); (15 min) -0.0617 (inactive); (30 min) -0.318 (inactive).

B8: FS-309 (peptide)
chain: CAVHHRPKRGAGNASASA
On to B8, for which the “furin cleavage Z-score” value is 12 (active) (7.5 min), 10.8 (active) (15 min) and 9.72 (active) (30 min).

B9: FS-665 (peptide)
chain: CAILHRQKRGAGNASASA
Turning to B9, the “furin cleavage Z-score” value runs as follows: (7.5 min) 12.5 (active); (15 min) 12.9 (active); (30 min) 9.04 (active).

B10: FS-899 (peptide)
chain: CAYDCRCKRGAGNASASA
For B10, the “furin cleavage Z-score” value is 0.698 (inactive) (7.5 min), 0.0271 (inactive) (15 min) and 1.85 (30 min).

B11: HC2406 (peptide)
chain: CAEVPCHRPMAGNASASA
B11: the “furin cleavage Z-score” value was -0.721 (inactive) (7.5 min), 1.03 (15 min) and -0.487 (inactive) (30 min).

B12: HC486 (peptide)
chain: CARCDLEDRDAGNASASA
As to B12, the “furin cleavage Z-score” value was 1.03 (7.5 min), -0.684 (inactive) (15 min) and -1.47 (inactive) (30 min).

B13: HC976 (peptide)
chain: CAVQNEITLTAGNASASA
In the case of B13, the “furin cleavage Z-score” value (7.5 min) was -0.158 (inactive), the “furin cleavage Z-score” value (15 min) is -0.101 (inactive) and the “furin cleavage Z-score” value (30 min) was 0.696 (inactive).

B14: HC85 (peptide)
chain: CAVVCISMSYAGNASASA
On to B14, for which the “furin cleavage Z-score” value reads like this: (7.5 min) -1.62 (inactive); (15 min) -2.02 (inactive); (30 min) -0.461 (inactive).

B15: FS-1060 (peptide)
chain: CARGCRARRGAGNASASA
As for B15, the “furin cleavage Z-score” value was 3.97 (active) (7.5 min), 3.87 (active) (15 min) and 2.93 (30 min).

B16: FS-1451 (peptide)
chain: CAEPHRARRGAGNASASA
For B16, the “furin cleavage Z-score” value was 5.81 (active) (7.5 min), 5.59 (active) (15 min) and 6.2 (active) (30 min).

B17: FS-850 (peptide)
chain: CAQRRRARRGAGNASASA
As for B17, the “furin cleavage Z-score” value is 2.4 (7.5 min), 2.13 (15 min) and 0.325 (inactive) (30 min).

B18: HC2482 (peptide)
chain: CAQTPCSAHLAGNASASA
For the sequence B18, the “furin cleavage Z-score” value reads like this: (7.5 min) -0.0432 (inactive); (15 min) 0.702 (inactive); (30 min) 2.39.

B19: HC2574 (peptide)
chain: CASTPCSAHKAGNASASA
Consider B19, for which the “furin cleavage Z-score” value by setting is: (7.5 min) -0.715 (inactive); (15 min) 0.189 (inactive); (30 min) -1.56 (inactive).

B20: HC1391 (peptide)
chain: CATSRSACQRAGNASASA
For B20, the “furin cleavage Z-score” value by setting is: (7.5 min) 0.0948 (inactive); (15 min) 0.314 (inactive); (30 min) 0.239 (inactive).

B21: FS-2259 (peptide)
chain: CARFKRAAGKAGNASASA
In the case of B21, the “furin cleavage Z-score” value reads like this: (7.5 min) 11.2 (active); (15 min) 12.2 (active); (30 min) 9.21 (active).

B22: FS-2553 (peptide)
chain: CARFKRKDRMAGNASASA
For the sequence B22, the “furin cleavage Z-score” value was 4.28 (active) (7.5 min), 3.52 (active) (15 min) and 4.13 (active) (30 min).

B23: FS-2474 (peptide)
chain: CATTKRDAGKAGNASASA
Take B23: the “furin cleavage Z-score” value by setting is: (7.5 min) -0.152 (inactive); (15 min) -0.387 (inactive); (30 min) 0.96 (inactive).

B24: FS-2003 (peptide)
chain: CAREGRDGPKAGNASASA
As to B24, the “furin cleavage Z-score” value (7.5 min) was 0.305 (inactive), the “furin cleavage Z-score” value (15 min) was -0.0392 (inactive) and the “furin cleavage Z-score” value (30 min) was -2.05 (inactive).

B25: FS-1948 (peptide)
chain: CARFKRKLPKAGNASASA
With B25, the “furin cleavage Z-score” value is, setting by setting: (7.5 min) 0.844 (inactive); (15 min) 1.94; (30 min) 3.55 (active).

B26: FS-2268 (peptide)
chain: CARKKRKSPKAGNASASA
In the case of B26, the “furin cleavage Z-score” value reads like this: (7.5 min) 0.83 (inactive); (15 min) 2.91; (30 min) 2.06.

B27: FS-2029 (peptide)
chain: CARICRDIPKAGNASASA
For the sequence B27, the “furin cleavage Z-score” value is, setting by setting: (7.5 min) 3.76 (active); (15 min) 5.68 (active); (30 min) 4.88 (active).

B28: FS-1067 (peptide)
chain: CARPGRKDRRAGNASASA
With B28, the “furin cleavage Z-score” value is 0.778 (inactive) (7.5 min), 1.1 (15 min) and 0.538 (inactive) (30 min).

B29: FS-2811 (peptide)
chain: CARSKRIAGKAGNASASA
For B29, the “furin cleavage Z-score” value is, setting by setting: (7.5 min) 0.535 (inactive); (15 min) -0.714 (inactive); (30 min) 0.638 (inactive).
